The panel holds about 83,000 compounds, 20% with a hit somewhere; the sample as a whole holds those more often.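 48-hour exposure, single concentration, 96-well plates; percent growth endpoint where 0 means no net growth. Active: below 10.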 A number with no mark means an inactive call. Activity calls are given as the source filed them.

Test systems include HCT-15 colon; HT29 colon; SNB-75 CNS; SNB-19 CNS; U251 CNS; PC-3 prostate; SK-MEL-5 melanoma; UACC-62 melanoma; LOX IMVI melanoma; SK-MEL-28 melanoma.
What all share (test): NCI-60 one-dose screen, 48 h (100 = growth as untreated, 0 = no growth, -100 = all killed)
Holding throughout (conditions): 10 µM unless noted

As for `CCOc1cccc(/C=N/NC(=O)c2ccc(Nc3ccnc(C(F)(F)F)c3)cc2)c1O`, the growth with HCT-15 colon was 19.1%; in the assay with HT29 colon it was 49.3%; in the assay on SNB-75 CNS it was 20.6%; in the assay with SNB-19 CNS it was 20%; with U251 CNS, 15.9%; in the assay with PC-3 prostate, 50.8%. In addition, the growth in the assay with SK-MEL-5 melanoma is -54.3% (active); with UACC-62 melanoma, -6.19% (active); in the assay with LOX IMVI melanoma it was 2.5% (active); in the assay on SK-MEL-28 melanoma, 19.2%.
With `CC(C)N1CCN(c2ccncc2S(=O)(=O)N2CCN(C)CC2)CC1`, the growth is 97.6% in the assay with HCT-15 colon; 102% in the assay with HT29 colon; 80.6% in the assay with SNB-75 CNS; 98.7% in the assay with SNB-19 CNS; 98.8% in the assay on U251 CNS; 114% with PC-3 prostate. The growth in the assay with SK-MEL-5 melanoma is 100%; with UACC-62 melanoma it was 108%; in the assay with LOX IMVI melanoma it was 97.4%; with SK-MEL-28 melanoma, 114%.
Regarding `Oc1ccc(CCCCCCc2ccc(O)cc2)cc1`, the growth in the assay with HCT-15 colon is 74.5%; in the assay on HT29 colon it was 83.6%; with SNB-75 CNS it was 51.1%; in the assay on SNB-19 CNS it was 112%; in the assay on U251 CNS it was 54.7%; in the assay on PC-3 prostate, 57.9%. Also, the growth was 50.2% in the assay on SK-MEL-5 melanoma, 13.7% in the assay on UACC-62 melanoma, 53.3% in the assay on LOX IMVI melanoma and 104% with SK-MEL-28 melanoma.
`c1ccc2c(Cc3csc4ccccc34)csc2c1`: the growth is 76.1% with HCT-15 colon; 76.2% in the assay on HT29 colon; 66.9% in the assay with SNB-75 CNS; 90.4% in the assay on SNB-19 CNS; 81.9% in the assay on U251 CNS; 85.2% in the assay with PC-3 prostate. For the same compound, the growth is 91% in the assay with SK-MEL-5 melanoma, 86.4% in the assay on UACC-62 melanoma, 84.3% with LOX IMVI melanoma and 82.9% with SK-MEL-28 melanoma.
As for `CC(=O)[C@@]1(O)[C@H](C)C[C@H]2[C@@H]3C=C(C)C4=Cc5c(cnn5-c5ccccc5)C[C@]4(C)[C@H]3[C@@H](O)C[C@@]21C`, the growth with HCT-15 colon is -27.9% (active); in the assay with HT29 colon, -76.9% (active); with SNB-75 CNS, 40.4%; with SNB-19 CNS it was 70.2%; with U251 CNS it was 6.52% (active); with PC-3 prostate, 1.78% (active). The growth is 38.1% in the assay on SK-MEL-5 melanoma, 1.84% (active) in the assay on UACC-62 melanoma, 4.75% (active) in the assay on LOX IMVI melanoma and 43.6% with SK-MEL-28 melanoma.
In the case of `CC1(C)C2CCC(O)(C(=O)O)C1C2` (stereo not given), the growth is 114% in the assay with HCT-15 colon; 110% in the assay with HT29 colon; 83.4% in the assay with SNB-75 CNS; 102% in the assay on SNB-19 CNS; 113% in the assay on U251 CNS; 94.9% in the assay with PC-3 prostate. Further, the growth in the assay with SK-MEL-5 melanoma was 107%; in the assay with UACC-62 melanoma, 91%; in the assay on LOX IMVI melanoma, 110%; in the assay on SK-MEL-28 melanoma, 102%.
Consider `COc1ccc(-c2nn(-c3cccc(Cl)c3)cc2/C=C2\C(=N)N(c3ccccc3)N=C2N)cc1`, for which the growth is 44.5% in the assay with HCT-15 colon; 57.4% with HT29 colon; 81.6% in the assay on SNB-75 CNS; 83.5% in the assay on SNB-19 CNS; 66.3% in the assay on U251 CNS; 39.6% with PC-3 prostate. In addition, the growth with SK-MEL-5 melanoma is 34.8%; in the assay with UACC-62 melanoma, -3.26% (active); with LOX IMVI melanoma, 6.46% (active); with SK-MEL-28 melanoma it was 32.8%.
As for `C/C(=N\NC(=S)N1CCCCC1)c1ccccn1`, the growth in the assay with HCT-15 colon was 22.1%; with HT29 colon it was 8.66% (active); in the assay on SNB-75 CNS, 28.8%; in the assay on SNB-19 CNS, 22.9%; in the assay with U251 CNS, 3.98% (active); with PC-3 prostate, 9.88% (active). Further, the growth in the assay on SK-MEL-5 melanoma was -33.2% (active); with UACC-62 melanoma it was -14.3% (active); in the assay on LOX IMVI melanoma, 13.4%; in the assay on SK-MEL-28 melanoma, 37%.
With `Cc1cc(C)c2c(NC(=O)Nc3ccc(Cl)c(Cl)c3)n[nH]c2n1`, the growth was 100% in the assay on HCT-15 colon; 96.9% in the assay with HT29 colon; 88.7% with SNB-75 CNS; 101% with SNB-19 CNS; 102% in the assay with U251 CNS; 103% in the assay with PC-3 prostate. For the same compound, the growth was 103% with SK-MEL-5 melanoma, 103% in the assay with UACC-62 melanoma, 99.8% in the assay on LOX IMVI melanoma and 104% in the assay on SK-MEL-28 melanoma.
For the compound `O=C1/C(=C\c2cccn2Cc2ccc(Cl)cc2)c2ccccc2N1c1c(Cl)cccc1Cl`, the growth is 61.4% with HCT-15 colon; 85.5% in the assay with HT29 colon; 82.2% in the assay with SNB-75 CNS; 87.8% in the assay on SNB-19 CNS; 75.6% in the assay with U251 CNS; 57.5% with PC-3 prostate. Further, the growth in the assay with SK-MEL-5 melanoma is 66.1%; in the assay with UACC-62 melanoma, 71.7%; with LOX IMVI melanoma, 91.9%; in the assay on SK-MEL-28 melanoma, 91%.
For the compound `COc1ccc(/C=C2\N=C(c3cccnc3)N(c3ccccc3)NC2=O)cc1`, the growth with HCT-15 colon is 95.1%; with HT29 colon, 107%; in the assay with SNB-75 CNS, 80.6%; in the assay on SNB-19 CNS, 96.8%; with U251 CNS, 106%; with PC-3 prostate it was 74.2%. Besides, the growth in the assay with SK-MEL-5 melanoma is 98.7%; in the assay on UACC-62 melanoma, 95.4%; in the assay with LOX IMVI melanoma, 92.7%; in the assay with SK-MEL-28 melanoma, 129%.
For `Nc1nonc1-c1nc2ccccc2n1Cc1ccc(F)cc1`, the growth in the assay with HCT-15 colon was 30.4%; in the assay with HT29 colon, 17.3%; in the assay with SNB-75 CNS, 32.4%; in the assay with SNB-19 CNS, 63.8%; in the assay on U251 CNS, 52.3%; in the assay with PC-3 prostate, 61.7%. The growth is 56.8% with SK-MEL-5 melanoma, 48.8% with UACC-62 melanoma, 49.1% in the assay with LOX IMVI melanoma and 61.3% in the assay with SK-MEL-28 melanoma.
Take `C=C(C)c1ccc(/C=N/NC(N)=S)cc1`: the growth in the assay with HCT-15 colon was 96%; in the assay with HT29 colon, 86.1%; in the assay on SNB-75 CNS, 104%; in the assay on SNB-19 CNS it was 97.3%; with U251 CNS it was 93.9%; with PC-3 prostate, 100%. The growth with SK-MEL-5 melanoma was 95.1%; in the assay with UACC-62 melanoma, 88.9%; with LOX IMVI melanoma, 97.4%; with SK-MEL-28 melanoma it was 109%.

The values above are taken from PubChem BioAssay (NCI).
